± gives the standard deviation of the averaged measurements. The full ranking holds about 33,000 sequences; the median of “E-score (dimensionless, -0.5 to 0.5)” is about -0.046, and the highest 2% start at about 0.36. This is one part of a sample in which the highest values are shown more often than they occur.
system: T1, SpTbr T-box DNA-binding domain (GST fusion); assay: PBM E-score of 8-mer (E-score (dimensionless, -0.5 to 0.5)); Tbr is Tbrain of the sea star Patiria miniata (Pm) or the sea urchin Strongylocentrotus purpuratus (Sp); higher = stronger binding preference; settings: the construct has about 5 more residues each side
T1 sequence: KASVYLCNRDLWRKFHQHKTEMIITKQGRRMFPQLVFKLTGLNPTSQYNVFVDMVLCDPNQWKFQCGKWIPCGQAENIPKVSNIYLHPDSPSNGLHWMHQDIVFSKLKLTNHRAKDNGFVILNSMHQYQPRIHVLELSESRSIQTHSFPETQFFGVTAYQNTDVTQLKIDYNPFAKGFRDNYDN
Description: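 Universal protein-binding microarray (Agilent AMADID 016060, 60-bp probes with a 35-bp variable region) incubated with 200 nM GST-fused Strongylocentrotus purpuratus Tbr T-box DNA-binding domain (residues 362-554) in PBS pH 7.5. Scored for every ungapped 8-mer (given with its reverse complement) as E-score (range -0.5 to 0.5; >0.45 counts as bound) and Z-score of median probe intensity. Two replicate arrays (datasets 1 and 2).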
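Further: protein at 200 nM in PBS on universal double-stranded arrays.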

Row | Sequence | PBM E-score of 8-mer
1 | AGACTTTG | -0.0212 ± 0.042
2 | GTGTGCTA | 0.268 ± 0.025
3 | CGCGTGAA | 0.4208 ± 0.0018
4 | CGAGTATC | -0.139 ± 0.032
5 | ATGTGAGA | 0.414 ± 0.018
6 | TGAGCGCA | 0.00286 ± 0.049
7 | CGAGTAGC | 0.0635 ± 0.0055
8 | ACTCACAC | 0.469 ± 0.0082
9 | CTGTTGGA | 0.0702 ± 0.044
10 | GCTTCACA | 0.347 ± 0.013
11 | CGAGGTAC | -0.11 ± 0.026
12 | CCTTGCGA | 0.183 ± 0.056
13 | ACTGCTGC | -0.0667 ± 0.011
14 | CGATGCAG | -0.164 ± 0.022
15 | CGGTTATA | -0.00559 ± 0.033
16 | GCGCTTAC | 0.216 ± 0.054
17 | AACACCTT | 0.479 ± 0.0049
18 | ATGCGGGA | -0.193 ± 0.03
19 | ACACCCCG | 0.35 ± 0.018
20 | GATGACAA | 0.278 ± 0.026
21 | ACACTTAA | 0.336 ± 0.027
22 | AGCCGTCG | 0.0127 ± 0.019

Row | Sequence | PBM E-score of 8-mer
23 | GGTGTGTA | 0.356 ± 0.008
24 | ATTAGCAC | 0.368 ± 0.038
25 | CGCACTTA | 0.329 ± 0.0023
26 | CCTGACCC | -0.133 ± 0.084
27 | ATTGCACA | 0.121 ± 0.053
28 | CTCTGGGC | -0.112 ± 0.012
29 | CGTGCGAA | 0.4443 ± 0.0016
30 | ACACATAA | 0.269 ± 0.016
31 | AACTCTTG | -0.0545 ± 0.035
32 | ATTCTCAG | 0.0379 ± 0.094
33 | CTTAACAA | 0.243 ± 0.0056
34 | CCAAAGGA | -0.262 ± 0.032
35 | CCACACGG | 0.0912 ± 0.023
36 | ATGTGACA | 0.409 ± 0.0051
37 | CAGAGAGA | -0.036 ± 0.025
38 | GTTGACGA | 0.279 ± 0.0033
39 | CAAGGTGA | 0.392 ± 0.0089
40 | GTTGTCGA | 0.271 ± 0.0066
41 | ATGCGACA | 0.285 ± 0.0073
42 | CAAGTGGG | 0.265 ± 0.022
43 | CACAGACC | -0.0948 ± 0.053
44 | GAGCCCCA | -0.124 ± 0.065

Row | Sequence | PBM E-score of 8-mer
45 | ACTCACAT | 0.124 ± 0.049
46 | AGACTTAT | 0.00662 ± 0.019
47 | TATTGCCA | 0.0232 ± 0.0082
48 | GCACCCTA | 0.118 ± 0.032
49 | CCTTACAC | 0.3668 ± 0.0022
50 | ACGCGAAC | 0.276 ± 0.003
51 | CCGTGAAA | 0.245 ± 0.022
52 | CGACACCG | 0.257 ± 0.037
53 | CCACACCG | 0.226 ± 0.071
54 | CACCTGGA | 0.297 ± 0.025
55 | ACGTGTCG | 0.362 ± 0.015
56 | AGCATAAT | -0.177 ± 0.0018
57 | GTAGAGAC | -0.094 ± 0.029
58 | ACACGTGT | 0.395 ± 0.0082
59 | GAGCCAGC | 0.0706 ± 0.066
60 | CGGCGTGC | 0.00958 ± 0.15
61 | CCAAGGCA | -0.112 ± 0.0028
62 | TGACGTAA | -0.098 ± 0.019
63 | CCCACCAA | -0.0327 ± 0.016
64 | ATCTGCCG | -0.21 ± 0.071
65 | GGTTAACA | 0.287 ± 0.012
66 | GCCTAAGC | -0.159 ± 0.006

Row | Sequence | PBM E-score of 8-mer
67 | AAGAGGTG | 0.407 ± 0.0088
68 | ATTCGCAG | 0.33 ± 0.013
69 | GATAGCCC | -0.217 ± 0.0042
70 | TAACACTA | 0.373 ± 0.042
71 | ACTTGCTG | -0.0473 ± 0.073
72 | AAGCGGTG | -0.1161 ± 0.00078
73 | CAAGTTCG | 0.0356 ± 0.0073
74 | CTCCTCAG | -0.0357 ± 0.025
75 | CTGGTGTC | 0.312 ± 0.033
76 | CATAGAGA | -0.161 ± 0.012
77 | ATTTACCG | -0.131 ± 0.054
78 | ATCAGGTG | 0.386 ± 0.015
79 | CACCTCAC | 0.444 ± 0.012
80 | AGTGTGTC | 0.234 ± 0.06
81 | GAACCTTA | -0.0824 ± 0.12
82 | ACGTGTCT | 0.204 ± 0.034
83 | TCACACAA | 0.435 ± 0.0069
84 | ATCCACAG | -0.0171 ± 0.029
85 | AGTCACAC | 0.457 ± 0.0049
86 | GAAGTGTA | 0.304 ± 0.0081
87 | GCACTTAC | 0.208 ± 0.017
88 | AGCCTCAC | 0.178 ± 0.015

Row | Sequence | PBM E-score of 8-mer
89 | CGGTGGCA | 0.186 ± 0.053
90 | GTGTGTCA | 0.346 ± 0.0092
91 | AACACCAT | 0.377 ± 0.021
92 | ATTACGCG | 0.19 ± 0.028
93 | GTACTATA | -0.112 ± 0.079
94 | CTCGCACC | 0.451 ± 0.016
95 | AAACGTGT | 0.368 ± 0.018
96 | CCACACTA | 0.279 ± 0.029
97 | ATATGTGA | 0.242 ± 0.055
98 | ATTCGCGA | 0.392 ± 0.02
99 | ATCAGGAC | -0.3 ± 0.086
100 | TCCATCGA | -0.0839 ± 0.076
101 | GAGGTGCC | 0.379 ± 0.019
102 | ATGTGATA | 0.254 ± 0.024
103 | AGTTGCTA | 0.239 ± 0.042
104 | TGGGTGAA | -0.137 ± 0.0066
105 | GTAGAAAA | -0.0889 ± 0.057
106 | AACACCGA | 0.228 ± 0.03
107 | GTGTCGCA | 0.367 ± 0.021
108 | CTGTCAGA | 0.207 ± 0.025
109 | CTCAGCAC | 0.171 ± 0.0069
110 | AACGCCTA | 0.298 ± 0.038
